From the supplement of paper PMC10849652
About 7,900 targets were measured; listed, in parts, are those with a hit and a random draw of the rest. About 0.6% of all pairs of compound and target were hits. Values without a mark were called inactive.

Columns and labels:
Assay in all cases: log2 fold change, soluble protein after heating vs DMSO (PISA); higher = thermal stabilisation; K562 cells, 10 uM, 30 min; active = over 0.2 and 3.5 SD of the protein, either way, in both replicates (recomputed)
[1] = compound: NC(=O)Nc1cc(-c2cccc(F)c2)sc1C(=O)N[C@H]1CCCNC1
Outline: (§1)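 K562 cells at 2×10^6 cells/mL were exposed to 10 μM compound for 30 min, then aliquots were heated for 3 min across 48°C-58°C, pooled, and extracted in PBS containing 0.5% NP-40 at 4°C. The supernatant after 21,000xg for 90 min was taken as soluble protein and measured by TMTpro 16plex LC-MS/MS with channel sums equalised. Thermal stability is reported relative to control samples, with values from duplicates. Fold changes are given on a log2 scale.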

[2] = compound: NC(=O)c1cnc(N[C@@H]2CCCC[C@@H]2N)nc1Nc1cccc(-n2nccn2)c1
Outline: as §1

[3] = compound: NC1(c2ccc(-c3nc4ccn5c(=O)[nH]nc5c4cc3-c3ccccc3)cc2)CCC1
Outline: as §1

[4] = compound: NCC(=O)Nc1ccc(-n2nc(C(F)(F)F)cc2-c2ccc3c(ccc4ccccc43)c2)cc1
Outline: as §1

entinostat = compound: Nc1ccccc1NC(=O)c1ccc(CNC(=O)OCc2cccnc2)cc1 [entinostat]
Outline: as §1

vorinostat = compound: O=C(CCCCCCC(=O)Nc1ccccc1)NO [vorinostat]
Outline: as §1

citarinostat = compound: O=C(CCCCCCNC(=O)c1cnc(N(c2ccccc2)c2ccccc2Cl)nc1)NO [citarinostat]
Outline: as §1

silmitasertib = compound: O=C(O)c1ccc2c(c1)nc(Nc1cccc(Cl)c1)c1ccncc12 [silmitasertib]
Outline: as §1

[5] = compound: O=C1NC(=O)C(c2cnc3ccccn23)=C1c1cn2c3c(cc(F)cc13)CN(C(=O)N1CCCCC1)CC2
Outline: as §1

[6] = compound: c1cc(OCCN2CCCCC2)cc(-c2n[nH]c3ccc(-c4nnc[nH]4)cc23)c1
Outline: as §1

Sequence of UniProt O15127 (O15127 whole entry, looked up): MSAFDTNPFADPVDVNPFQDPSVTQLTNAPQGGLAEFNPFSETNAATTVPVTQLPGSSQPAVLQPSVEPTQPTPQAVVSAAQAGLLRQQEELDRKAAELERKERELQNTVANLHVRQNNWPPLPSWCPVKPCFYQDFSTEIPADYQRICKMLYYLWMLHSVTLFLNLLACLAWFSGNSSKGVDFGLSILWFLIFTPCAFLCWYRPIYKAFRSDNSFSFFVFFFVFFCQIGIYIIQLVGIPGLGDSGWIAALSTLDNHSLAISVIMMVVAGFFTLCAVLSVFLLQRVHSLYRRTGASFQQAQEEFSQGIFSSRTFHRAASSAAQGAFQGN
Sequence of UniProt Q92878 (Q92878 whole entry, looked up): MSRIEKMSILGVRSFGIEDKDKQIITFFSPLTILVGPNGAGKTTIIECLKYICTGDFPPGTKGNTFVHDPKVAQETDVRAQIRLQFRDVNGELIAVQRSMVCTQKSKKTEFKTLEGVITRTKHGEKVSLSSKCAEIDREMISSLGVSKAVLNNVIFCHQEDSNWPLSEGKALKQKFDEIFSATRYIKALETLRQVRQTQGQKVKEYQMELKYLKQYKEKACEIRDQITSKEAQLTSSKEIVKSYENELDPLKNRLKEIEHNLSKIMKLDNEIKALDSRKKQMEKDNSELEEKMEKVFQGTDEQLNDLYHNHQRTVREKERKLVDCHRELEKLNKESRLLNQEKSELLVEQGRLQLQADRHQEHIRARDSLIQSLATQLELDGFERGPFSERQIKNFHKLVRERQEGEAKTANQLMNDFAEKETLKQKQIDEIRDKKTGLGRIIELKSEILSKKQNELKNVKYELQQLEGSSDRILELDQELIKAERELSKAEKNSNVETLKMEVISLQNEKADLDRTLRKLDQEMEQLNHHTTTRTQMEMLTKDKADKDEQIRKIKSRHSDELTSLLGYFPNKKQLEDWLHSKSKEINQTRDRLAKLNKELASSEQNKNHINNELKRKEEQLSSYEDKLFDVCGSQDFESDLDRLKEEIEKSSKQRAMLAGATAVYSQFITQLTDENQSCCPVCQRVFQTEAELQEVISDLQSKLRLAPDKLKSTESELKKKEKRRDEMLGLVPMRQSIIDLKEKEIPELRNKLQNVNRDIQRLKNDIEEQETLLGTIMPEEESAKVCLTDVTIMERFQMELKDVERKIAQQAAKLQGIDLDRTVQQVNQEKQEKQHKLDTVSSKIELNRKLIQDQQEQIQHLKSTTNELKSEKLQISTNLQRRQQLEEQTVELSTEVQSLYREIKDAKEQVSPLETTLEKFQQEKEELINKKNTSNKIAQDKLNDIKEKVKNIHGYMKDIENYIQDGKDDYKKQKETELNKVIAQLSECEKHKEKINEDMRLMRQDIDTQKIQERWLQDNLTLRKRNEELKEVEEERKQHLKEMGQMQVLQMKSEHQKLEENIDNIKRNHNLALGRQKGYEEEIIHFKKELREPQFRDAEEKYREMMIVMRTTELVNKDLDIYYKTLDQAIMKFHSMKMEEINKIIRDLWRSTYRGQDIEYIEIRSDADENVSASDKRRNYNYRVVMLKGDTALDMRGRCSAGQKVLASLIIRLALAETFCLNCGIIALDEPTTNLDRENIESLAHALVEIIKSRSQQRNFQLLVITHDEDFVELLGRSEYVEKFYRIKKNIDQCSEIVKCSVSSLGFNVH
Sequence of UniProt Q14151 (Q14151 whole entry, looked up): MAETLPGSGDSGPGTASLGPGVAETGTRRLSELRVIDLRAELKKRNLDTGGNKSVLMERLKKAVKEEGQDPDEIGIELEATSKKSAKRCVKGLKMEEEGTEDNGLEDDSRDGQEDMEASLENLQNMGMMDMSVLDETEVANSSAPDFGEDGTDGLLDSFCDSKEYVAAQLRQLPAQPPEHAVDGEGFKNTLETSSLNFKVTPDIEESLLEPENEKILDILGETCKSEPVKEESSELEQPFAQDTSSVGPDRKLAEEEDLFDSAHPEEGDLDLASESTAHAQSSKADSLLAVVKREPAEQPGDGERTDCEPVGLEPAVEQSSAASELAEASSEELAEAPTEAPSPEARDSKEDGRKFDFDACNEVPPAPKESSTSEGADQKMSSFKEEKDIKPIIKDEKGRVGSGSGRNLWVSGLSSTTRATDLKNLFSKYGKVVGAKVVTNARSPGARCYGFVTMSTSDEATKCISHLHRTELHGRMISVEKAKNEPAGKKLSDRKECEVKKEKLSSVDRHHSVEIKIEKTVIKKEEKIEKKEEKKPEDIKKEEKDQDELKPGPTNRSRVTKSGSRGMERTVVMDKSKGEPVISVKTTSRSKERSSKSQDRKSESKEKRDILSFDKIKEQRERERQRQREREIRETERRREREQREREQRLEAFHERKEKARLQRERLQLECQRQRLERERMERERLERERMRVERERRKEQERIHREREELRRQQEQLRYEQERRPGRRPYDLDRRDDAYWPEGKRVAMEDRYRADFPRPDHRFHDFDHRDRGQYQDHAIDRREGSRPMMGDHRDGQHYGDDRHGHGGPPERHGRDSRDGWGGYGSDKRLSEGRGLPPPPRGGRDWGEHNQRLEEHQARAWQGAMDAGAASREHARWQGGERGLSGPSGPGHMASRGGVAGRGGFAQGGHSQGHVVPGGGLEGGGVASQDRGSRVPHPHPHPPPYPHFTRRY
Sequence of UniProt Q8TD22 (Q8TD22 whole entry, looked up): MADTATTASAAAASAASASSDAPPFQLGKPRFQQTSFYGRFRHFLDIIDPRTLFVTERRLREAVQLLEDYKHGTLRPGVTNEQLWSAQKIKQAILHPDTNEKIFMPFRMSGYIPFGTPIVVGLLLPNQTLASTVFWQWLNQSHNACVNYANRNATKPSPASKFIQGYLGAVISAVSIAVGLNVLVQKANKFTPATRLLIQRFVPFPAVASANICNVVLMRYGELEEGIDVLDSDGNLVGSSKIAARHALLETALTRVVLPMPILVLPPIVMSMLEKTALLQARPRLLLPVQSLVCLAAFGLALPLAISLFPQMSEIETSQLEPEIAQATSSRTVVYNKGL
Sequence of UniProt P58004 (P58004 whole entry, looked up): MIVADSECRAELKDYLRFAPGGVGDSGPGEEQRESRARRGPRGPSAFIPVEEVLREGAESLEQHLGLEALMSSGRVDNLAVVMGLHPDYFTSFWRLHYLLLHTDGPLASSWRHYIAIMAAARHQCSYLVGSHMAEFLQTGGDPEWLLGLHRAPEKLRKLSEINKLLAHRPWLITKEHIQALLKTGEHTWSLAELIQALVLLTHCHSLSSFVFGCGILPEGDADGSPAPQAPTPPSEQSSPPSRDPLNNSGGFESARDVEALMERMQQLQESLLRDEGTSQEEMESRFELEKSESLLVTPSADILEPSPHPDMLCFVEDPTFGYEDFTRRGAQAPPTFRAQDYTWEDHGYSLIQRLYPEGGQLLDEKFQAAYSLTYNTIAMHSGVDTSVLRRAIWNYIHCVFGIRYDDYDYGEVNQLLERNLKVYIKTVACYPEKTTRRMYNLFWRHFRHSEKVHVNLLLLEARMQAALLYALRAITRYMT
Sequence of UniProt O75116 (O75116 whole entry, looked up): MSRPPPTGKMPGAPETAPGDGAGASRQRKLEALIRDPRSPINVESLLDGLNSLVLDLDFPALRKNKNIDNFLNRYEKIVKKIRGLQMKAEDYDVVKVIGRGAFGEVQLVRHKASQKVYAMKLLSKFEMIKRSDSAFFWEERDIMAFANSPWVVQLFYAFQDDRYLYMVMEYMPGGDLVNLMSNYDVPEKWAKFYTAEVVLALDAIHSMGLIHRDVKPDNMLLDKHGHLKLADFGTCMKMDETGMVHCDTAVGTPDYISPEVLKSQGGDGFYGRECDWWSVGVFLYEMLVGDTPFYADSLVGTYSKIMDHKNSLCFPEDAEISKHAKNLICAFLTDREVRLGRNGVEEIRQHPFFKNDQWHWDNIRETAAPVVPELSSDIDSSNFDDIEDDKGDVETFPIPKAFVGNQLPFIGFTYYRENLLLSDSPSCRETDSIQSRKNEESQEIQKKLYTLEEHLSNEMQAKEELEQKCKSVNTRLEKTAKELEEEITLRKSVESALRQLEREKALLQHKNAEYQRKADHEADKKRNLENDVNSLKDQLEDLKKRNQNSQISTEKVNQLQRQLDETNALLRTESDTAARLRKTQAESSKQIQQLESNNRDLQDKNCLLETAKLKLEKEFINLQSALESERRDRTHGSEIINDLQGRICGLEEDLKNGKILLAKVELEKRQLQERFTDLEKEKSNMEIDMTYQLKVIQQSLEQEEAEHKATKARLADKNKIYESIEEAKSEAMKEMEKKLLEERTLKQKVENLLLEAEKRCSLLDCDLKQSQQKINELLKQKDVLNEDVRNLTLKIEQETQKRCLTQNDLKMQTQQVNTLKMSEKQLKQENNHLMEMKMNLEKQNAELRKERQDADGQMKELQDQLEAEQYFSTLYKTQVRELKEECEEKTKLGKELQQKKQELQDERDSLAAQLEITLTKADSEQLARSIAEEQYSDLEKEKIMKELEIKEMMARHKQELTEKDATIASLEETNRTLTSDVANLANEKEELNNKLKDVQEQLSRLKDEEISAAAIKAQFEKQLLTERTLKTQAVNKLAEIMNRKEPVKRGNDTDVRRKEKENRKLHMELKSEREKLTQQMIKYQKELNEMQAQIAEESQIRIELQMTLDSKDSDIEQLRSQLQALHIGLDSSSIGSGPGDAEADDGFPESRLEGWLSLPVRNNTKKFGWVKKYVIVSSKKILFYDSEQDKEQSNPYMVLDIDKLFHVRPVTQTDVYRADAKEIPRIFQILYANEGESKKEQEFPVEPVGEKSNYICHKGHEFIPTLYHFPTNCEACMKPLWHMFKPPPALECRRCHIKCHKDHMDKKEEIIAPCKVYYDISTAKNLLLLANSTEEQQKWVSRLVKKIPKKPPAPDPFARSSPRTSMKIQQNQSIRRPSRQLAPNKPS
Sequence of UniProt P35244 (P35244 whole entry, looked up): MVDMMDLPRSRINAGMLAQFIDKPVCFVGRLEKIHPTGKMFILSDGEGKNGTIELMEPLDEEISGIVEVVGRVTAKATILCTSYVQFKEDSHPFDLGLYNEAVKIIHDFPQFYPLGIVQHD

Target | log2 fold change [1] | log2 fold change [2] | log2 fold change [3] | log2 fold change [4] | log2 fold change (entinostat) | log2 fold change (vorinostat) | log2 fold change (citarinostat) | log2 fold change (silmitasertib) | log2 fold change [5] | log2 fold change [6]
RAF1 isoform 2 (UniProt P04049) | -0.208 | -0.012 | 0.086 | -0.017 | -0.033 | 0.069 | -0.037 | -0.033 | -0.13 | -0.133
SAFB2 (UniProt Q14151) | 0.116 | 0.084 | 0.255 | 0.043 | -0.076 | -0.016 | -0.098 | 0.119 | 0.084 | -0.038
SH3GL1 (UniProt Q99961) | -0.049 | -0.088 | -0.106 | -0.032 | 0.143 | 0.082 | 0.068 | 0.028 | 0.006 | -0.041
RB1 (UniProt P06400) | 0.11 | -0.133 | -0.072 | -0.01 | 0.015 | 0.05 | 0.039 | 0.039 | -0.241 (active) | -0.038
RIOK3 (UniProt O14730) | 0.047 | -0.005 | -0.061 | 0.015 | -0.005 | 0.043 | 0.036 | -0.011 | 0.057 | -0.046
RNPEP (UniProt Q9H4A4) | -0.001 | -0.093 | -0.086 | -0.027 | 0.042 | 0.033 | 0.018 | 0.031 | -0.017 | -0.033
SACM1L (UniProt Q9NTJ5) | -0.045 | 0 | -0.102 | -0.083 | 0.016 | 0.006 | 0.044 | 0.034 | -0.068 | -0.017
RCC1 isoform 2 (UniProt P18754) | -0.084 | -0.174 | -0.18 | -0.066 | 0.132 | 0.094 | 0.026 | -0.056 | -0.132 | -0.024
RPS3 (UniProt P23396) | -0.006 | 0.05 | 0.117 | 0.033 | -0.055 | 0.015 | -0.035 | -0.008 | 0.029 | -0.145
RAB9A (UniProt P51151) | 0.014 | -0.026 | -0.229 (active) | -0.022 | 0 | 0.035 | 0.039 | -0.028 | -0.032 | -0.018
ROCK2 (UniProt O75116) | 0.043 | -0.044 | -0.106 | -0.017 | 0.031 | 0.08 | 0.013 | 0.096 | 0.017 | 0.06
RNF14 (UniProt Q9UBS8) | -0.016 | -0.054 | -0.157 | 0.008 | 0.037 | 0.021 | -0.006 | 0.003 | -0.127 | -0.007
RNASEH2A (UniProt O75792) | -0.017 | -0.06 | -0.181 | -0.109 | 0.037 | -0.145 | 0.015 | 0.014 | -0.208 | -0.015
RARS2 (UniProt Q5T160) | 0.042 | -0.035 | -0.182 | -0.043 | 0.03 | 0.029 | 0.048 | 0.006 | -0.022 | -0.053
RSL1D1 (UniProt O76021) | -0.001 | 0.207 | 0.339 | 0.188 | -0.133 | -0.016 | -0.105 | 0.329 | 0.409 | -0.265
RPA3 (UniProt P35244) | 0.044 | 0.086 | -0.021 | 0.371 (active) | 0.102 | -0.005 | 0.1 | -0.007 | -0.164 | -0.071
RBM25 (UniProt P49756) | 0 | 0.007 | -0.058 | -0.025 | 0.031 | 0.067 | 0.015 | 0.019 | 0.005 | -0.053
RAD50 isoform 2 (UniProt Q92878) | -0.011 | -0.042 | -0.057 | -0.064 | 0.038 | -0.014 | 0.047 | -0.008 | -0.034 | 0.009
RMC1 (UniProt Q96DM3) | -0.026 | -0.141 | -0.384 (active) | -0.039 | 0.048 | 0.017 | 0.04 | 0.025 | -0.036 | -0.045
RBM27 (UniProt Q9P2N5) | -0.151 | -0.015 | -0.058 | -0.042 | 0.044 | 0.125 | 0.04 | -0.078 | -0.056 | -0.064
SCAMP2 (UniProt O15127) | -0.007 | 0.168 | 0.001 | 0.029 | -0.001 | -0.027 | 0.189 | -0.002 | 0.109 | -0.065
SESN2 (UniProt P58004) | -0.069 | -0.159 | -0.129 | -0.093 | 0.075 | 0.079 | -0.081 | 0.108 | -0.123 | 0.026
SCAF11 (UniProt Q99590) | 0.019 | 0.073 | 0.129 | -0.003 | -0.054 | 0.12 | -0.13 | -0.038 | 0.147 | -0.29
SETMAR (UniProt Q53H47) | 0.11 | -0.024 | 0.05 | -0.078 | -0.032 | 0.004 | -0.629 (active) | -0.064 | -0.105 | -0.255
SCAF8 isoform 2 (UniProt Q9UPN6) | -0.062 | -0.028 | -0.086 | -0.044 | 0.053 | 0.166 | 0.058 | -0.003 | -0.098 | -0.093
RIC8A isoform 3 (UniProt Q9NPQ8) | -0.035 | -0.154 | -0.126 | -0.088 | 0.192 | 0.058 | 0.12 | -0.005 | 0.084 | -0.096
RDH13 (UniProt Q8NBN7) | -0.038 | -0.049 | -0.064 | -0.055 | -0.032 | 0.002 | 0.029 | -0.013 | -0.029 | -0.02
RPS16 (UniProt P62249) | 0.086 | 0.08 | 0.182 | 0.043 | -0.043 | 0.017 | -0.044 | -0.097 | 0.093 | -0.119
SART3, A0A499FI31 | -0.011 | -0.105 | -0.175 | -0.054 | 0.055 | 0.1 | 0.098 | 0.114 | -0.136 | -0.02
SFXN5 (UniProt Q8TD22) | -0.043 | 0.042 | -0.072 | -0.095 | -0.068 | 0.019 | -0.028 | -0.003 | 0.012 | 0.072
